# “And” between values parts separate entries of the source, which are not always exact repeats. Equal entries are not always repeated. Inconclusive results are not listed. A call without a number means that no potency is given here. Some compounds were tested as several samples or in several runs, with calls that do not always agree. The source made the active and inactive calls. Calls follow the shape of the dose curve; as a rule, active = well fitted cell-killing curve with a large enough effect in the repeat runs; inconclusive = weak or mixed curves; inactive = no such curve, though single readings can be large or run the other way.
# Experiment: qHTS assay for identifying genotoxic compounds that show differential cytotoxicity against isogenic chicken DT40 cell lines with known DNA damage response pathways - Rad54/Ku70 mutant cell line (AID 743015); also: nearly all actives have a fitted effect of over 60% in size
# Settings: DT40 Rad54/Ku70 mutant viability, CellTiter-Glo, 40 h; series mostly up to 66.8 µM
# Potency is read from the fitted curve at half-maximal effect.
row,Compound,Potency
1,O=C(NCNC(=O)NC1C(=O)NC(=O)N1CO)NC1C(=O)NC(=O)N1CO (centres undefined),inactive
2,Cc1ncc(C[n+]2csc(CCO)c2C)c(N)n1,inactive
3,O=C(N[C@H]1CN2CCC1CC2)c1ccc2c(c1)OCCO2,inactive
4,Cc1ccc(N)c(C)c1,inactive
5,C[C@H]1O[C@H](OC2[C@@H](O)[C@@H](O)C(O)[C@H](O)[C@H]2O)[C@@H](N)C[C@@H]1N=C(N)C(=O)O (some centres undefined),inactive
6,N#CC(C#N)=Cc1ccc(O)c(O)c1,26.6 µM (active)
7,CCCN(CCC)c1c([N+](=O)[O-])cc(C(C)C)cc1[N+](=O)[O-],inactive and 54.5 µM (active)
8,NP(N)(=O)NC(=O)c1ccc(F)cc1,inactive
9,COc1ccc(C(O)(c2cncnc2)C2CC2)cc1 (centres undefined),inactive
10,C1CS1,inactive
11,CCC[N+](CCC)(CCC)CCC,inactive
12,Clc1ccccc1,inactive
13,C=CCc1ccccc1O,inactive
14,CCOP(=O)(O)C(N)=O,inactive
15,CCN(C(C)=O)c1cccc(-c2ccnc3c(C#N)cnn23)c1,inactive
16,CC(Oc1cc(Cl)c(Cl)cc1Cl)C(=O)O (centres undefined),inactive
17,FC(F)OC(F)(F)C(F)Cl (centres undefined),inactive
18,ClCc1ccccc1Cl,inactive
19,CCCCCCCCP(=O)(O)O,inactive

row,Compound,Potency
1,CCCN(CCOc1c(Cl)cc(Cl)cc1Cl)C(=O)n1ccnc1,49.6 µM (active) and 27.3 µM (active)
2,CCC(C)(C)c1ccc(O)c(C(C)(C)CC)c1,53.9 µM (active) and 24.3 µM (active)
3,O=[N+]([O-])c1cc(Cl)c(Cl)cc1Cl,inactive
4,O=C([O-])c1ccccn1.O=C([O-])c1ccccn1.O=C([O-])c1ccccn1.[Cr+3],inactive
5,Cc1cnc(C2=NC(C)(C(C)C)C(=O)N2)c(C(=O)O)c1 (centres undefined),inactive
6,CC(C)[C@@H](C(=O)O[C@@H](C#N)c1cccc(Oc2ccccc2)c1)c1ccc(Cl)cc1,30.6 µM (active)
7,C=CCOCC1CO1 (centres undefined),inactive
8,CC1(C)[C@H](C(=O)O[C@H](C#N)c2cccc(Oc3ccccc3)c2)[C@@H]1C=C(Br)Br,inactive and 43.3 µM (active)
9,Cc1ccccc1,inactive
10,CC(O)CN1CCN(CC(=O)[O-])CCN(CC(=O)[O-])CCN(CC(=O)[O-])CC1.[Gd+3] (centres undefined),inactive
11,CC(C)(C)c1ccc(CCOc2ncnc3ccccc23)cc1,inactive
12,Cc1ccc2c(C)cccc2c1,inactive
13,Clc1ccc2ccccc2c1,inactive
14,CC(C)CCON=O,inactive
15,C=CC(=O)OCC,inactive
16,CC(C)(C)NCC(O)c1ccccc1Cl (centres undefined),inactive
17,CCCCCCCCCCCCCCCl,inactive
18,Nc1c(Br)cc(Br)c2c1C(=O)c1ccccc1C2=O,inactive

# Experiment: qHTS assay to identify small molecule antagonists of the androgen receptor (AR) signaling pathway - cell viability counter screen (AID 743033; also: nearly all actives have a fitted effect of over 45% in size)
# Settings: AR-bla HEK293 viability, CellTiter-Glo luminescence, 16 h; series mostly up to 58.5 µM
row,Compound,Potency
1,O=C(NCNC(=O)NC1C(=O)NC(=O)N1CO)NC1C(=O)NC(=O)N1CO (centres undefined),inactive
2,Cc1ncc(C[n+]2csc(CCO)c2C)c(N)n1,inactive
3,O=C(N[C@H]1CN2CCC1CC2)c1ccc2c(c1)OCCO2,inactive
4,Cc1ccc(N)c(C)c1,inactive
5,C[C@H]1O[C@H](OC2[C@@H](O)[C@@H](O)C(O)[C@H](O)[C@H]2O)[C@@H](N)C[C@@H]1N=C(N)C(=O)O (some centres undefined),inactive
6,N#CC(C#N)=Cc1ccc(O)c(O)c1,inactive
7,CCCN(CCC)c1c([N+](=O)[O-])cc(C(C)C)cc1[N+](=O)[O-],inactive
8,NP(N)(=O)NC(=O)c1ccc(F)cc1,inactive
9,COc1ccc(C(O)(c2cncnc2)C2CC2)cc1 (centres undefined),inactive
10,C1CS1,inactive
11,CCC[N+](CCC)(CCC)CCC,inactive
12,Clc1ccccc1,inactive
13,C=CCc1ccccc1O,inactive
14,CCOP(=O)(O)C(N)=O,inactive
15,CCN(C(C)=O)c1cccc(-c2ccnc3c(C#N)cnn23)c1,inactive
16,CC(Oc1cc(Cl)c(Cl)cc1Cl)C(=O)O (centres undefined),inactive
17,FC(F)OC(F)(F)C(F)Cl (centres undefined),inactive
18,ClCc1ccccc1Cl,inactive
19,CCCCCCCCP(=O)(O)O,inactive

row,Compound,Potency
1,CCCN(CCOc1c(Cl)cc(Cl)cc1Cl)C(=O)n1ccnc1,25.1 µM (active)
2,CCC(C)(C)c1ccc(O)c(C(C)(C)CC)c1,54.4 µM (active)
3,O=[N+]([O-])c1cc(Cl)c(Cl)cc1Cl,inactive
4,O=C([O-])c1ccccn1.O=C([O-])c1ccccn1.O=C([O-])c1ccccn1.[Cr+3],inactive
5,Cc1cnc(C2=NC(C)(C(C)C)C(=O)N2)c(C(=O)O)c1 (centres undefined),inactive
6,CC(C)[C@@H](C(=O)O[C@@H](C#N)c1cccc(Oc2ccccc2)c1)c1ccc(Cl)cc1,inactive
7,C=CCOCC1CO1 (centres undefined),inactive
8,CC1(C)[C@H](C(=O)O[C@H](C#N)c2cccc(Oc3ccccc3)c2)[C@@H]1C=C(Br)Br,inactive
9,Cc1ccccc1,inactive
10,CC(O)CN1CCN(CC(=O)[O-])CCN(CC(=O)[O-])CCN(CC(=O)[O-])CC1.[Gd+3] (centres undefined),inactive
11,CC(C)(C)c1ccc(CCOc2ncnc3ccccc23)cc1,inactive
12,Cc1ccc2c(C)cccc2c1,inactive
13,Clc1ccc2ccccc2c1,inactive
14,CC(C)CCON=O,inactive
15,C=CC(=O)OCC,inactive
16,CC(C)(C)NCC(O)c1ccccc1Cl (centres undefined),inactive
17,CCCCCCCCCCCCCCCl,inactive
18,Nc1c(Br)cc(Br)c2c1C(=O)c1ccccc1C2=O,inactive

# Source: PubChem BioAssay (Tox21)
